Experimental findings from PubChem BioAssay (Tox21) are described below.

Several values for one entry are separate records, joined by “and”; a condition that tells them apart may be missing. Equal values may be shown once. Records with an inconclusive call do not appear. Where a structure was tested more than once in an assay, its records may differ in their call. Activity calls are given as the source filed them. Unless noted, calls follow the shape of the dose curve; as a rule, active = well fitted curve in the direction sought with a large enough effect in the repeat runs; inconclusive = weak or mixed curves; inactive = no such curve, though single readings can be large; an effect the other way counts as inactive or inconclusive.

Assay [1] has as its target Progesterone receptor (Homo sapiens) (UniProt P06401). The assay can be described thus: qHTS assay to identify small molecule agonists of the progesterone receptor (PR) signaling pathway (AID 1346784; calls by dose curve; also: nearly all actives have a fitted effect of over 30% in size). An outline of the steps: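 Reporter assay, GripTite PR-UAS-bla HEK 293T cells: 16 hr exposure to DMSO-dissolved compounds at 37C, 5% CO2, in steroid-depleted (2% charcoal-stripped FBS) medium; beta-lactamase measured by FRET fluorescence.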
(In qHTS, concentration-response curves come from the screen itself.)

Assay [2] shares this target. The assay can be described thus: qHTS assay to identify small molecule antagonists of the progesterone receptor (PR) signaling pathway (AID 1346795; active = well fitted inhibition curve with a large enough effect in the signal ratio in the repeat runs, not every such curve was filed as active; the % refers to the signal ratio; also: potency is read from the fitted curve at half-maximal effect). An outline of the steps: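 Stimulus R5020 at 1 nM final; cells HEK293T PR-UAS-bla; medium with 2% charcoal-stripped FBS; compound exposure 16 hr at 37C, 5% CO2; detection by FRET beta-lactamase substrate, 2 hr, room temperature.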

Assay [3] in a line: qHTS assay to identify small molecule antagonists of the progesterone receptor (PR) signaling pathway - cell viability counter screen (AID 1346798). Also: series mostly up to about 92 µM; nearly all actives have a fitted effect of over 50% in size. An outline of the steps:
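In the same plates used for the beta-lactamase readout, cell viability of compound- and R5020-treated PR-UAS-bla HEK293T cells (16 hr, 37C) was assessed by CellTiter-Glo luminescence.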

Assay [4] is described as follows: qHTS assay to identify small molecule agonists of the progesterone receptor (PR) signaling pathway - cell viability counter screen (AID 1346799; calls by dose curve; also: nearly all actives have a fitted effect of over 45% in size). The method in brief:
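Multiplexed viability read: CellTiter-Glo luminescence, 30 min RT, following LiveBLAzer FRET measurement on PR-UAS-bla HEK293T cells exposed to compounds 16 hr.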

Assay [5] is described as follows: qHTS assay to identify small molecule antagonists of the TGF-beta/Smad signaling pathway - cell viability counter screen (AID 1346824). Also: nearly all actives have a fitted effect of over 50% in size. An outline of the steps: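 SBE-bla HEK 293T cells, incubated overnight, then compound plus 0.25 ng/mL TGF-beta1 (stock added) for 5 hr at 37 C. Viability was read in the same wells by CellTiter-Glo luminescence after 30 min at room temperature.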

Assay [6] in a line: qHTS assay to identify small molecule agonists of the TGF-beta/Smad signaling pathway (AID 1346859; active = well fitted activation curve with a large enough effect in the signal ratio in the repeat runs, not every such curve was filed as active; the % refers to the signal ratio; also: series mostly up to about 77 µM). The method in brief: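 Screening used HEK 293T SBE-bla cells at 4,000/well. Test agents: 5 hr, 37 C. Detection: FRET substrate, 2 hr RT, then excitation 405 nm with emissions at 460 and 530 nm.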
Assay [7] deals with Thyrotropin-releasing hormone receptor (Homo sapiens) (UniProt P34981). The assay can be described thus: qHTS assay to identify small molecule antagonists of the thyrotropin-releasing hormone receptor (TRHR) signaling pathway (AID 1346877; active = well fitted inhibition curve with a large enough effect in the repeat runs, not every such curve was filed as active; also: potency is read from the fitted curve at half-maximal effect). The method in brief:
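Kinetic fluorescence (3 min, 1 s resolution) following stimulation with TRH at 1 nM final; HEK293 cells bearing human TRHR; 5 min compound preincubation at RT; concentration-response over 15 points, triplicates.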

Assay [8] has the same target. The assay can be described thus: qHTS assay to identify small molecule agonists of the thyrotropin-releasing hormone receptor (TRHR) signaling pathway (AID 1346891; calls by dose curve; also: series mostly up to about 58 µM). An outline of the steps: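 Readout was intracellular calcium fluorescence in TRHR-Hek293 cells. Cells were incubated 18 h, dye-loaded 2 h at 37 °C, and treated with compound in agonist mode.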
Assay [9] can be described thus: Human pregnane X receptor (PXR) small molecule agonists, qHTS cell viability counter screen (AID 1346977). Also: nearly all actives have a fitted effect of over 50% in size. Also: potency is read from the fitted curve at half-maximal effect. The method in brief: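 In each well, the PXR reporter HepG2 line was checked for viability: CellTiter-Fluor reagent added 23hr post-dosing, fluorescence read after 1hr incubation at 37C.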
Assay [10] can be described thus: Caspase-3/7 induction in HepG2 cells by small molecules, qHTS assay (AID 1346978). Also: nearly all actives have a fitted effect of over 15% in size. The method in brief:
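Wild-type HepG2 cells, 2,000/well, settled 5 hr at 37 C and 5% CO2, then compound-treated for 17 hr; caspase-3/7 activity read by luminescent Caspase-Glo 3/7 after 30 min at room temperature.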

A short description of assay [11]: Caspase-3/7 induction in CHO-K1 cells by small molecules, qHTS cell viability counter screen (AID 1346979). Also: nearly all actives have a fitted effect of over 35% in size. Also: potency is read from the fitted curve at half-maximal effect. An outline of the steps:
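Following a 5hr settling period, CHO-K1 cells at 1,500 per well received DMSO-dissolved compounds. Cell viability was quantified 16hr later by CellTiter-Fluor fluorescence, measured after 1hr with reagent at 37C.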

Assay [12] can be described thus: Caspase-3/7 induction in CHO-K1 cells by small molecules, qHTS assay (AID 1346980). Also: nearly all actives have a fitted effect of over 15% in size. An outline of the steps: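 Wild-type CHO-K1 cells exposed to compounds for 17hr at 37 C, 5% CO2. Caspase-3/7 activity then measured by Caspase-Glo 3/7 luminescence after 30min at room temperature.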
The target of assay [13] is Nuclear receptor subfamily 1 group I member 2 (Homo sapiens) (UniProt O75469). The assay can be described thus: Human pregnane X receptor (PXR) small molecule agonists, qHTS assay (AID 1346982). Also: nearly all actives have a fitted effect of over 35% in size. Also: potency is read from the fitted curve at half-maximal effect. An outline of the steps: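 Reporter HepG2 cells expressing PXR-Luc are cultured in charcoal-stripped FBS (5%), treated with compounds for 24 hr at 37 C, and assayed by ONE-Glo luminescence after 30 min at room temperature.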

Assay [14] has as its target Acetylcholinesterase (Homo sapiens) (UniProt P22303). The assay can be described thus: Acetylcholinesterase (AChE) small molecule antagonists: colormetric cell-based qHTS assay (AID 1347395; calls by dose curve; also: nearly all actives have a fitted effect of over 30% in size; also: potency is read from the fitted curve at half-maximal effect). An outline of the steps: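 After overnight attachment at 37 C, SH-SY5Y cells get 30 min compound exposure; detection cocktail (acetylthiocholine, DTNB) then incubates 90 min at 37 C, and absorbance reflects AChE-generated thiocholine.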

Assay [15] is described as follows: qHTS assay to identify small molecule agonists of the TGF-beta/Smad signaling pathway - cell viability counter screen (AID 1346829). Also: nearly all actives have a fitted effect of over 45% in size. Also: potency is read from the fitted curve at half-maximal effect. The method in brief: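 In parallel with the Smad reporter read, viability of HEK 293T cells stably carrying SBE-bla is quantified by ATP luminescence following 5 hr compound treatment.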
A short description of assay [16]: Caspase-3/7 induction in HepG2 cells by small molecules, qHTS cell viability counter screen (AID 1346981). Also: nearly all actives have a fitted effect of over 30% in size. Also: potency is read from the fitted curve at half-maximal effect. An outline of the steps:
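In this quantitative HTS counter screen, compounds delivered in DMSO were left on unmodified HepG2 cells for 16 hr at 37 C. Viability was then determined fluorometrically with CellTiter-Fluor, in parallel with caspase-3/7 induction in the same wells.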

Assay [17] has as its target Nuclear receptor subfamily 1 group I member 2 (Rattus norvegicus) (UniProt Q9R1A7). The assay can be described thus: Rat pregnane X receptor (rPXR) activation by small molecules, qHTS assay (AID 1346983). Also: nearly all actives have a fitted effect of over 20% in size. Particulars: rPXR luciferase reporter cells, One-Glo luminescence, 24 h; stronger effect = higher value. The method in brief: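 Cell-based rPXR activation assay: rPXR cells, 2,000 per well, rested 5hr at 37 C, then exposed to compounds in DMSO for 24 hr at 37 C. Luciferase activity read by One-Glo luminescence after 30 min at room temperature.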

For assay [18], the target named is Nuclear receptor subfamily 1 group I member 2 (Homo sapiens) (UniProt O75469). The assay is described as follows: CYP3A4 induction through human pregnane X receptor (PXR) by small molecules, qHTS assay (AID 1346984). Also: nearly all actives have a fitted effect of over 40% in size. The method in brief:
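Induction measured in HepG2-based DPX-2 cells co-expressing human PXR and a CYP3A4 promoter-driven luciferase. After a 24-hour compound exposure, cells received CYP3A4 luciferin substrate at 3uM final for 3 hours, and light output was then recorded.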

The target is the same in assay [19]. The assay is described as follows: Human pregnane X receptor (PXR) activation by small molecules, qHTS assay (AID 1346985). Also: nearly all actives have a fitted effect of over 40% in size. An outline of the steps:
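DPX-2 cells (HepG2 co-transfected with a PXR response element and a CYP3A4-promoter luciferase construct) were seeded at 2,000 per well, rested 5 hr at 37C, then exposed to DMSO-dissolved compounds for 24 hr. Activation was read as luciferase luminescence.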
% is scaled to controls: 0 for no effect and ±100 for the full control effect.

Chain of Progesterone receptor (Homo sapiens) (P06401 whole entry, looked up): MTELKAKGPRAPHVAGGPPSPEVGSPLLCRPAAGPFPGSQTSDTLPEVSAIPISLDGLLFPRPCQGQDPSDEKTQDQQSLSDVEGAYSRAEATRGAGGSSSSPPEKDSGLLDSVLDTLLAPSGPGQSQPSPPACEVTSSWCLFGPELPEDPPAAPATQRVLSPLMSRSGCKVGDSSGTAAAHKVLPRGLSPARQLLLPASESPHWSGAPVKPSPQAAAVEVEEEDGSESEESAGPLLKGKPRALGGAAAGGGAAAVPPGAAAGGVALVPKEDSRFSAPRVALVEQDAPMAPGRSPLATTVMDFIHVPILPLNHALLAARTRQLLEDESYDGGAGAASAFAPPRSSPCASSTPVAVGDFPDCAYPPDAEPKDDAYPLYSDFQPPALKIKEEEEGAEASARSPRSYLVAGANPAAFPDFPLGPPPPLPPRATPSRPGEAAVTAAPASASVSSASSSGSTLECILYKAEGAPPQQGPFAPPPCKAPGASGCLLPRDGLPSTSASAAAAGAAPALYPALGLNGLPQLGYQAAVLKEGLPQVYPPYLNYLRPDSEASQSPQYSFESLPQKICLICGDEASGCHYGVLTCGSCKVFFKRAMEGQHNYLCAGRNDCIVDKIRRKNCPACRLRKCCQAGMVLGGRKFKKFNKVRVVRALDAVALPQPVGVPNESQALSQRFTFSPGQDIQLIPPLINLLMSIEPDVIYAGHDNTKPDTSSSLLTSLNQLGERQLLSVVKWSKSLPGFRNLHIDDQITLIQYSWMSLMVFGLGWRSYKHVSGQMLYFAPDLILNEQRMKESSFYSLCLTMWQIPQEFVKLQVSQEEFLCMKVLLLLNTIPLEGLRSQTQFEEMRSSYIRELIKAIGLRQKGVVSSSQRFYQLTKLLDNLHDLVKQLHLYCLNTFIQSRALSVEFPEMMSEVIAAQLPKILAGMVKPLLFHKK
Chain of Acetylcholinesterase (Homo sapiens) (P22303 whole entry, looked up): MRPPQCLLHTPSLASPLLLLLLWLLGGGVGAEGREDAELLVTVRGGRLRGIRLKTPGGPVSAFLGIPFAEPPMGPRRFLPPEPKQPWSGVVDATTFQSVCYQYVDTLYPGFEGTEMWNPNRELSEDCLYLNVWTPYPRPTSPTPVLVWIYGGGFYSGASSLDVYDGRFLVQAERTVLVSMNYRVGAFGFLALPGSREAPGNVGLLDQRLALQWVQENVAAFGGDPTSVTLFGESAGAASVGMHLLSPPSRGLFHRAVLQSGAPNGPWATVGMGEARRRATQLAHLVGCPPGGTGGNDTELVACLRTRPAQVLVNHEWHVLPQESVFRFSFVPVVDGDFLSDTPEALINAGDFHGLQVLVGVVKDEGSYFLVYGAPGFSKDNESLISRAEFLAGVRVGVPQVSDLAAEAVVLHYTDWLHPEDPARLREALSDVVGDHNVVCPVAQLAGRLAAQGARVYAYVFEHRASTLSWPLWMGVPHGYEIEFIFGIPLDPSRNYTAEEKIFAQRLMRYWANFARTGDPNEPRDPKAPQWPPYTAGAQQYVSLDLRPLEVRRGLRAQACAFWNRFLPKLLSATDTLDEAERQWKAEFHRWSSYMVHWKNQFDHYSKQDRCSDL
Chain of Thyrotropin-releasing hormone receptor (Homo sapiens) (P34981 whole entry, looked up): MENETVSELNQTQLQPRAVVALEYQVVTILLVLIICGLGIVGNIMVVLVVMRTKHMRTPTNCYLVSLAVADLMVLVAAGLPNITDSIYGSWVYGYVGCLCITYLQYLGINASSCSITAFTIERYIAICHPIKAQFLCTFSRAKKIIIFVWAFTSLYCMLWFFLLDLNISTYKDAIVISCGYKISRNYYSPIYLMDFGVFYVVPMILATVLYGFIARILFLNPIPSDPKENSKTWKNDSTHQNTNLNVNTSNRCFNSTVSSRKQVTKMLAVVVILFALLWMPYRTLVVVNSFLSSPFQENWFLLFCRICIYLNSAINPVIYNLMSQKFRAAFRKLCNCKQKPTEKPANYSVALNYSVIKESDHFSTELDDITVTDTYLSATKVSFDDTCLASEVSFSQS
Chain of Nuclear receptor subfamily 1 group I member 2 (Homo sapiens) (O75469 whole entry, looked up): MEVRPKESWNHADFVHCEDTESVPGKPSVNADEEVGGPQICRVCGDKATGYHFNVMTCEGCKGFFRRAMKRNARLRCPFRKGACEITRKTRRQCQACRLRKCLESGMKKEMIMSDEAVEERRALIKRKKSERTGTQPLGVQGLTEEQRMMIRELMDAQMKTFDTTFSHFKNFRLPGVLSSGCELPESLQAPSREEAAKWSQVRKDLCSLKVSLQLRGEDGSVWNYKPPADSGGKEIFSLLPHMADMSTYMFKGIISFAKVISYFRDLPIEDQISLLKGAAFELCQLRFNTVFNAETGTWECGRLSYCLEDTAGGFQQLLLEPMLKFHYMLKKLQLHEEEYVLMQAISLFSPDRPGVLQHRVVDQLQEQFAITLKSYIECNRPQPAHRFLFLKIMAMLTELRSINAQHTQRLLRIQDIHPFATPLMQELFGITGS
Chain of Nuclear receptor subfamily 1 group I member 2 (Rattus norvegicus) (Q9R1A7 whole entry, looked up): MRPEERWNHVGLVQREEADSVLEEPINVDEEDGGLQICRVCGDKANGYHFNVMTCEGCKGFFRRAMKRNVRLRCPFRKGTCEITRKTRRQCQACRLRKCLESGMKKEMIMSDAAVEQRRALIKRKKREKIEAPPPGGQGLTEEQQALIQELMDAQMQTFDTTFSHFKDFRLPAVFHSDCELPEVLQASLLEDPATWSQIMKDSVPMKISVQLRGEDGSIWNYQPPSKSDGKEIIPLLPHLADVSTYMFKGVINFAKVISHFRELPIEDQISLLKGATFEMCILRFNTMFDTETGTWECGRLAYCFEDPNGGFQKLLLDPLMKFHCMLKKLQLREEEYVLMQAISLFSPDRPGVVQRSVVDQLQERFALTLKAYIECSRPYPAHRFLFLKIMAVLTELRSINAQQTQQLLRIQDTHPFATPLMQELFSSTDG

For the compound `CCC1(CC)C(=O)C=CNC1=O`, the Potency entry in [1], in assay [2], in assay [3], in assay [4], in assay [7] and in assay [9] was “inactive” throughout. Further, the Potency result in assay [11], in assay [13] and in assay [14] was “inactive” each time. Further, the compound was called inactive in assay [5], in assay [6], in [8], in assay [10] and in [12].
Take `[O-][Br+2]([O-])O`: the Potency entry in assay [1], in [3], in [4], in assay [15], in assay [7] and in assay [9] was “inactive” throughout. In addition, the Potency entry in assay [11], in [16], in assay [13] and in [14] was “inactive” in each case. The compound was called inactive in assay [5], in assay [6], in assay [8], in assay [10] and in assay [12].
For `O=C1C2CC=CCC2C(=O)N1SC(Cl)(Cl)Cl` (stereo not given), the Potency result in assay [1], in assay [13], in assay [18], in [19] and in assay [14] was “inactive” throughout. The Potency result in assay [2] is “inactive and 42.6 µM (active)”; in assay [15], “inactive and 48.2 µM (active)”; in assay [7], “inactive and 33.3 µM (active)”; in assay [9] it was “inactive and 21.3 µM (active)”; in assay [11], 68.3 µM (active) and 12 µM (active); in assay [16] it was “inactive and 60.1 µM (active)”. Moreover, the call in assay [5], in assay [6], in assay [8], in assay [10] and in assay [12] was inactive. Moreover, the max activation in assay [17] is -17% (inactive).
In the case of `NNCc1ccccc1`, the Potency entry in assay [1], in [2], in assay [3], in assay [15], in assay [7] and in [11] was “inactive” each time. Besides, the Potency result in assay [14] was “inactive”. For the same compound, the compound was classed as inactive in assay [5], in assay [6], in assay [8] and in [10]. In addition, the Potency in assay [13] is 55.5 µM (active).
With `Cc1ccc(-c2nc3ccc(C)cn3c2CC(=O)N(C)C)cc1`, the Potency entry in assay [1], in [2], in assay [3], in [4], in assay [7] and in [9] was “inactive” in each case. The Potency entry in assay [11], in assay [18], in assay [19] and in [14] was “inactive” in each case. The compound was called inactive in assay [5], in [6], in assay [8] and in assay [10]. Also, in assay [13], the Potency was 23.7 µM (active). In [17], the max activation was 1.42% (inactive).
Take `CC#Cc1cc(C)nc(Nc2ccccc2)n1`: the Potency result in [1], in assay [3], in assay [15], in assay [7], in assay [9] and in assay [11] was “inactive” in each case. Also, the Potency entry in assay [16] and in assay [14] was “inactive” in each case. Moreover, the results for the Potency in assay [2] and in [13] were 24.3 µM (active) and 30.6 µM (active), respectively. Besides, the outcome in assay [5], in [6], in [8] and in assay [10] was inactive.
Regarding `CCCOc1nn(C(=O)NS(=O)(=O)c2ccccc2C(=O)OC)c(=O)n1C`, the Potency entry in [1], in [2], in assay [3], in assay [4], in assay [15] and in [9] was “inactive” in each case. The Potency result in assay [11], in [16] and in assay [14] was “inactive” in each case. Also, the compound was called inactive in [6], in [10] and in assay [12].
Regarding `CNC(=O)Oc1cc(C)c(N(C)C)c(C)c1`, the Potency result in [1], in assay [3], in [4], in [7], in assay [9] and in assay [16] was “inactive” throughout. Besides, the compound was called inactive in [5], in assay [6], in assay [8], in [10] and in [12]. Besides, the values for the Potency in assay [13] and in [14] were 30.6 µM (active) and 2.52 µM (active), respectively.
With `O=C(Cl)c1ccccc1`, the Potency result in assay [1], in assay [3], in assay [4], in assay [7], in [11] and in [16] was “inactive” in each case. In assay [14], the Potency entry was “inactive”. Besides, the outcome in assay [5], in assay [6], in assay [8], in assay [10] and in [12] was inactive.
